Measurements reported in the supplement of paper PMC12494721.
Structures can show the parent of a compound that is named as a salt.

What was measured:
Details in all cases: 20 µM; incubation time: 27 h, anaerobic, 37 °C;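 for the amine columns active = adjusted P below 0.05 in both replicates with a change the same way and a mean fold change under 0.8 or over 1.25; inactive = the rest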
[1] = test system: Clostridium sporogenes DSM 1664; assay: growth (OD595) fold change vs plate DMSO controls (fold change (ratio)); higher = more growth
How it was run: (§1)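 Absorbance at 595 nm was read after shaking the anaerobic mGAM cultures, which had grown in 96-well plates for 27 h at 37 °C. After blank subtraction and background correction against 20 µM compound solutions in water, a calibration factor of 5 gave OD values. Growth is the fold change against the median of the plate's DMSO controls. Values are the mean of 2 biological replicates, with fold changes above 1.5 set to NA.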

[2] = test system: Escherichia coli IAI1; assay: as above
How it was run: as §1

[3] = test system: Klebsiella aerogenes DSM 30053; assay: as above
How it was run: as §1

[4] = test system: Ruminococcus gnavus DSM 108212; assay: as above
How it was run: as §1

[5] = test system: Klebsiella aerogenes DSM 30053; assay: fold change of Histamine concentration vs plate DMSO controls (fold change (ratio)); higher = more amine produced, active = hit call of the paper (significant change in both replicates, either direction)
How it was run: (§2)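 Amines were quantified by LC–triple-quadrupole MS in dynamic MRM mode against external calibration curves, with drift correction within each batch. The samples were whole anaerobic mGAM cultures of four gut bacterial strains, grown for 27 h at 37 °C in 80 µL wells and extracted with cold acetonitrile/methanol with 0.1% formic acid, then centrifuged. Values are reported as fold change over DMSO controls on the same plate. The mean of 2 biological replicates is given.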

[6] = test system: Clostridium sporogenes DSM 1664; assay: fold change of Tryptamine concentration vs plate DMSO controls (fold change (ratio)); higher = more amine produced, active = hit call of the paper (significant change in both replicates, either direction)
How it was run: as §2

[7] = test system: Ruminococcus gnavus DSM 108212; assay: as above
How it was run: as §2

[8] = test system: Escherichia coli IAI1; assay: fold change of Putrescine concentration vs plate DMSO controls (fold change (ratio)); higher = more amine produced, active = hit call of the paper (significant change in both replicates, either direction)
How it was run: as §2

[9] = test system: Klebsiella aerogenes DSM 30053; assay: as above
How it was run: as §2

[10] = test system: Escherichia coli IAI1; assay: fold change of Cadaverine concentration vs plate DMSO controls (fold change (ratio)); higher = more amine produced, active = hit call of the paper (significant change in both replicates, either direction)
How it was run: as §2

[11] = test system: Klebsiella aerogenes DSM 30053; assay: as above
How it was run: as §2

[12] = test system: Ruminococcus gnavus DSM 108212; assay: fold change of 2-Phenylethylamine concentration vs plate DMSO controls (fold change (ratio)); higher = more amine produced, active = hit call of the paper (significant change in both replicates, either direction)
How it was run: as §2

## CC(C)N(C)S(=O)(=O)NC(=O)c1cc(-n2c(=O)cc(C(F)(F)F)n(C)c2=O)c(F)cc1Cl
[1]
  growth: 0.954
[2]
  growth: 0.981
[3]
  growth: 1
[4]
  growth: 1.03
[5]
  fold change of Histamine concentration: 0.99 (inactive)
[6]
  fold change of Tryptamine concentration: 1.03 (inactive)
[7]
  fold change of Tryptamine concentration: 0.884 (inactive)
[8]
  fold change of Putrescine concentration: 0.983 (inactive)
[9]
  fold change of Putrescine concentration: 0.985 (inactive)
[10]
  fold change of Cadaverine concentration: 1.01 (inactive)
[11]
  fold change of Cadaverine concentration: 0.993 (inactive)
[12]
  fold change of 2-Phenylethylamine concentration: 0.819 (inactive)

## Cc1nnc(-c2ccccc2)c(=O)n1N
[1]
  growth: 0.969
[2]
  growth: 1.05
[3]
  growth: 0.993
[4]
  growth: 1.01
[5]
  fold change of Histamine concentration: 1.04 (inactive)
[6]
  fold change of Tryptamine concentration: 0.988 (inactive)
[7]
  fold change of Tryptamine concentration: 1.04 (inactive)
[8]
  fold change of Putrescine concentration: 0.965 (inactive)
[9]
  fold change of Putrescine concentration: 1 (inactive)
[10]
  fold change of Cadaverine concentration: 1.03 (inactive)
[11]
  fold change of Cadaverine concentration: 0.972 (inactive)
[12]
  fold change of 2-Phenylethylamine concentration: 1.13 (inactive)

## CN1CCN(C(=O)OC2c3nccnc3C(=O)N2c2ccc(Cl)cn2)CC1 (stereo not drawn) [Zopiclone]
[1]
  growth: 1.13
[2]
  growth: 0.987
[3]
  growth: 0.952
[4]
  growth: 0.842
[5]
  fold change of Histamine concentration: 1.03 (inactive)
[6]
  fold change of Tryptamine concentration: 1.02 (inactive)
[7]
  fold change of Tryptamine concentration: 0.989 (inactive)
[8]
  fold change of Putrescine concentration: 0.98 (inactive)
[9]
  fold change of Putrescine concentration: 1.02 (inactive)
[10]
  fold change of Cadaverine concentration: 0.979 (inactive)
[11]
  fold change of Cadaverine concentration: 0.99 (inactive)
[12]
  fold change of 2-Phenylethylamine concentration: 0.988 (inactive)

## CCC1(C2=NCCN2)Cc2ccccc2O1 (stereo not drawn) [Efaroxan hydrochloride]
[1]
  growth: 1.05
[2]
  growth: 1.05
[3]
  growth: 0.982
[4]
  growth: 1.08
[5]
  fold change of Histamine concentration: 0.992 (inactive)
[6]
  fold change of Tryptamine concentration: 0.939 (inactive)
[7]
  fold change of Tryptamine concentration: 1.03 (inactive)
[8]
  fold change of Putrescine concentration: 0.97 (inactive)
[9]
  fold change of Putrescine concentration: 1.01 (inactive)
[10]
  fold change of Cadaverine concentration: 1.06 (inactive)
[11]
  fold change of Cadaverine concentration: 0.997 (inactive)
[12]
  fold change of 2-Phenylethylamine concentration: 1.01 (inactive)

## CC1(C(=O)Nc2ccc(O)c(Cl)c2Cl)CCCCC1
[1]
  growth: 0.939
[2]
  growth: 1.02
[3]
  growth: 1
[4]
  growth: 1.22
[5]
  fold change of Histamine concentration: 0.992 (inactive)
[6]
  fold change of Tryptamine concentration: 0.999 (inactive)
[7]
  fold change of Tryptamine concentration: 0.96 (inactive)
[8]
  fold change of Putrescine concentration: 0.992 (inactive)
[9]
  fold change of Putrescine concentration: 0.99 (inactive)
[10]
  fold change of Cadaverine concentration: 1.03 (inactive)
[11]
  fold change of Cadaverine concentration: 1 (inactive)
[12]
  fold change of 2-Phenylethylamine concentration: 0.987 (inactive)

## CCC(CC)Nc1c([N+](=O)[O-])cc(C)c(C)c1[N+](=O)[O-]
[1]
  growth: 1.11
[2]
  growth: 1.01
[3]
  growth: 0.983
[4]
  growth: 1.02
[5]
  fold change of Histamine concentration: 1.07 (inactive)
[6]
  fold change of Tryptamine concentration: 1.04 (inactive)
[7]
  fold change of Tryptamine concentration: 0.998 (inactive)
[8]
  fold change of Putrescine concentration: 0.991 (inactive)
[9]
  fold change of Putrescine concentration: 1.01 (inactive)
[10]
  fold change of Cadaverine concentration: 1.01 (inactive)
[11]
  fold change of Cadaverine concentration: 0.992 (inactive)
[12]
  fold change of 2-Phenylethylamine concentration: 1.01 (inactive)

## CN(C)C(=O)Oc1ccc[n+](C)c1 [Pyridostigmine iodide]
[1]
  growth: 1.02
[2]
  growth: 0.975
[3]
  growth: 1
[4]
  growth: 0.901
[5]
  fold change of Histamine concentration: 1.05 (inactive)
[6]
  fold change of Tryptamine concentration: 0.975 (inactive)
[7]
  fold change of Tryptamine concentration: 1.01 (inactive)
[8]
  fold change of Putrescine concentration: 0.993 (inactive)
[9]
  fold change of Putrescine concentration: 0.98 (inactive)
[10]
  fold change of Cadaverine concentration: 1.01 (inactive)
[11]
  fold change of Cadaverine concentration: 1.03 (inactive)
[12]
  fold change of 2-Phenylethylamine concentration: 1.02 (inactive)

## COc1cc(OC)nc(NC(=O)NS(=O)(=O)c2ncccc2C(=O)N(C)C)n1
[1]
  growth: 1.19
[2]
  growth: 1.03
[3]
  growth: 1.02
[4]
  growth: 1.22
[5]
  fold change of Histamine concentration: 0.96 (inactive)
[6]
  fold change of Tryptamine concentration: 0.975 (inactive)
[7]
  fold change of Tryptamine concentration: 1.01 (inactive)
[8]
  fold change of Putrescine concentration: 0.924 (inactive)
[9]
  fold change of Putrescine concentration: 1.03 (inactive)
[10]
  fold change of Cadaverine concentration: 1.01 (inactive)
[11]
  fold change of Cadaverine concentration: 1.01 (inactive)
[12]
  fold change of 2-Phenylethylamine concentration: 0.998 (inactive)

## N[C@@H]1C[C@H]1c1ccccc1 [Tranylcypromine hydrochloride]
[1]
  growth: 1.05
[2]
  growth: 0.992
[3]
  growth: 1.03
[4]
  growth: 1.02
[5]
  fold change of Histamine concentration: 1.1 (inactive)
[6]
  fold change of Tryptamine concentration: 0.972 (inactive)
[7]
  fold change of Tryptamine concentration: 0.964 (inactive)
[8]
  fold change of Putrescine concentration: 1.01 (inactive)
[9]
  fold change of Putrescine concentration: 1.03 (inactive)
[10]
  fold change of Cadaverine concentration: 1.03 (inactive)
[11]
  fold change of Cadaverine concentration: 0.995 (inactive)
[12]
  fold change of 2-Phenylethylamine concentration: 0.928 (inactive)

## CCNC(=O)NC(=O)/C(C#N)=N/OC
[1]
  growth: 1.09
[2]
  growth: 1.08
[3]
  growth: 1
[4]
  growth: 1.05
[5]
  fold change of Histamine concentration: 0.937 (inactive)
[6]
  fold change of Tryptamine concentration: 0.956 (inactive)
[7]
  fold change of Tryptamine concentration: 1 (inactive)
[8]
  fold change of Putrescine concentration: 1.05 (inactive)
[9]
  fold change of Putrescine concentration: 1.02 (inactive)
[10]
  fold change of Cadaverine concentration: 1.06 (inactive)
[11]
  fold change of Cadaverine concentration: 1.02 (inactive)
[12]
  fold change of 2-Phenylethylamine concentration: 1.02 (inactive)

## CC(Oc1ccc(Oc2nc3ccc(Cl)cc3o2)cc1)C(=O)O (racemic)
[1]
  growth: 1.06
[2]
  growth: 1.04
[3]
  growth: 1.02
[4]
  growth: 1.01
[5]
  fold change of Histamine concentration: 0.989 (inactive)
[6]
  fold change of Tryptamine concentration: 1 (inactive)
[7]
  fold change of Tryptamine concentration: 1 (inactive)
[8]
  fold change of Putrescine concentration: 1.03 (inactive)
[9]
  fold change of Putrescine concentration: 1.01 (inactive)
[10]
  fold change of Cadaverine concentration: 0.937 (inactive)
[11]
  fold change of Cadaverine concentration: 1.02 (inactive)
[12]
  fold change of 2-Phenylethylamine concentration: 1.01 (inactive)

## CNC(=O)Oc1cccc(/N=C/N(C)C)c1
[1]
  growth: 0.913
[2]
  growth: 0.992
[3]
  growth: 0.988
[4]
  growth: 1.04
[5]
  fold change of Histamine concentration: 1.02 (inactive)
[6]
  fold change of Tryptamine concentration: 1.04 (inactive)
[7]
  fold change of Tryptamine concentration: 0.993 (inactive)
[8]
  fold change of Putrescine concentration: 0.96 (inactive)
[9]
  fold change of Putrescine concentration: 1 (inactive)
[10]
  fold change of Cadaverine concentration: 1.02 (inactive)
[11]
  fold change of Cadaverine concentration: 1 (inactive)
[12]
  fold change of 2-Phenylethylamine concentration: 0.934 (inactive)

## CC(C)N1C(=O)N(c2ccccc2)CS/C1=N\C(C)(C)C
[1]
  growth: 1.04
[2]
  growth: 1.03
[3]
  growth: 1.03
[4]
  growth: 0.99
[5]
  fold change of Histamine concentration: 0.967 (inactive)
[6]
  fold change of Tryptamine concentration: 1.03 (inactive)
[7]
  fold change of Tryptamine concentration: 1.03 (inactive)
[8]
  fold change of Putrescine concentration: 1.02 (inactive)
[9]
  fold change of Putrescine concentration: 1.03 (inactive)
[10]
  fold change of Cadaverine concentration: 1.06 (inactive)
[11]
  fold change of Cadaverine concentration: 1.01 (inactive)
[12]
  fold change of 2-Phenylethylamine concentration: 0.961 (inactive)

## CCC(COC(=O)c1cc(OC)c(OC)c(OC)c1)(c1ccccc1)N(C)C (stereo not drawn) [Trimebutine]
[1]
  growth: 0.842
[2]
  growth: 0.979
[3]
  growth: 0.999
[4]
  growth: 0.868
[5]
  fold change of Histamine concentration: 0.944 (inactive)
[6]
  fold change of Tryptamine concentration: 0.936 (inactive)
[7]
  fold change of Tryptamine concentration: 1.06 (inactive)
[8]
  fold change of Putrescine concentration: 0.928 (inactive)
[9]
  fold change of Putrescine concentration: 1.01 (inactive)
[10]
  fold change of Cadaverine concentration: 0.997 (inactive)
[11]
  fold change of Cadaverine concentration: 1.01 (inactive)
[12]
  fold change of 2-Phenylethylamine concentration: 1.04 (inactive)
